Test results: PubChem BioAssay AID489043 (National Center for Advancing Translational Sciences (NCATS), 2010)
Results filed as inconclusive are left out. Where a call stands in place of a potency, no number is given. The source made the active and inactive calls. The call rests on the fitted dose curve; in most records, active means well fitted activation curve with a large enough effect; inconclusive means small, poorly fitted or top-dose-only effect; inactive means flat fitted curve, though single readings scatter.

target: Relaxin receptor 2 (Homo sapiens) (UniProt Q8WXD0); experiment: qHTS Assay for Agonists of the Relaxin Receptor RXFP1: RXFP2 Hit Validation; conditions: HEK293 RXFP2 cAMP TR-FRET, 30 min; series mostly up to 115 µM; further: nearly all actives have a fitted effect of over 65% in size
Procedure, shortened: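 TR-FRET cAMP read-out in lysed HEK293 RXFP2 cells, normalized to buffer (basal) and 29 nM porcine relaxin (100%). Compounds 30 min, 37C, with Ro 20174 present. EC50 via standard Hill equation.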
Potency means the concentration at half of the fitted maximal effect.

Sequence of Relaxin receptor 2 (Homo sapiens) (Q8WXD0 whole entry, looked up): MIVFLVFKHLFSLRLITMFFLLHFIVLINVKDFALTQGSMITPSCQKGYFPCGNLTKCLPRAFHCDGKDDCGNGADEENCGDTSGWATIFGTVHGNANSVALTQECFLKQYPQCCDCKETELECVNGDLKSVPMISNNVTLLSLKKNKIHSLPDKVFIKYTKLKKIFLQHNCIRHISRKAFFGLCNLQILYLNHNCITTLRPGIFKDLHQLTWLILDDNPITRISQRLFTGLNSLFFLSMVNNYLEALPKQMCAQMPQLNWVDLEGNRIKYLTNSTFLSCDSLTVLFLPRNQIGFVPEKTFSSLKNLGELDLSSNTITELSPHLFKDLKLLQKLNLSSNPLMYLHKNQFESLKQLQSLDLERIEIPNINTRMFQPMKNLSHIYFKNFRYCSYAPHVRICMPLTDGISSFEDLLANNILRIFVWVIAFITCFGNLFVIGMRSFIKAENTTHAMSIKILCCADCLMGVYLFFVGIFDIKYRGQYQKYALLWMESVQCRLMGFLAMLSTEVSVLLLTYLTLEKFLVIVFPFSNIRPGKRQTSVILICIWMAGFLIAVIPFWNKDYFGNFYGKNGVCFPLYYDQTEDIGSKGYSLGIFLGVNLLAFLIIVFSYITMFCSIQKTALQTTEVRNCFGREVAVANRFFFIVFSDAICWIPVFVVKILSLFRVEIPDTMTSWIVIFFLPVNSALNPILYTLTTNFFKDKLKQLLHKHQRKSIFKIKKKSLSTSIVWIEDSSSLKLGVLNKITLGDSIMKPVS

Compound | Potency
Cc1ccc(NC(=O)CCc2nnc3ccc(N4CCN(C)CC4)nn23)cc1F | 38.9 µM (active)
Cc1ccccc1NC(=O)c1ccccc1NC(=O)c1ccco1 | inactive
C=C(C)C(=O)Nc1cccc(C2=NOC3(C2)C[C@@H](C(N)=O)N(C(=O)c2ccc(Cl)cc2)C3)c1 (stereo partly drawn) | inactive
CCOC(=O)N1CCN(S(=O)(=O)c2c(C)nc3scc(C)n3c2=O)CC1 | 30.9 µM (active)
O=C(Nc1ccccc1C(=O)NCCc1ccccc1)c1ccco1 | inactive
CC(C(=O)Nc1cccnc1)n1cc([N+](=O)[O-])cn1 (stereo not drawn) | inactive
C=CCNc1ncnc2c1ncn2C1OC(CO)C(O)C1O (stereo not drawn) | inactive
NS(=O)(=O)c1ccc(CCNC(=O)C2CCN(c3ncnc4c3nc3n4CCCCC3)CC2)cc1 | 38.9 µM (active)
COc1ccc(CN2C(=O)c3cccnc3C2=O)cc1S(=O)(=O)NC1CCCCC1C (stereo not drawn) | 15.5 µM (active)
Nc1c(Cl)cc(-c2[nH]c3cc(C(=O)NCCO)ccc3c(=O)c2O)cc1Cl | 34.6 µM (active)
CN(Cc1ccccc1)C(=O)c1ccccc1NC(=O)c1ccco1 | inactive
COc1ccc(CCn2c(=N)c(C(=O)NCC3CCCO3)cc3c(=O)n4cccc(C)c4nc32)cc1 (stereo not drawn) | inactive
C=CCSc1nc2c(c(=O)[nH]1)C(C(C)C)C(C#N)=C(N)O2 (stereo not drawn) | 43.6 µM (active)
Cc1cc(NC(=O)CSc2ncnc3c2cnn3-c2cccc(Cl)c2)no1 | inactive
Cn1c(=O)c2sccc2n2c(CCCC(=O)NCCc3ccc(S(N)(=O)=O)cc3)nnc12 | 43.6 µM (active)
Cc1cc(NC(=O)c2ccccc2F)nc2c1c(=O)oc1ccccc12 | 15.4 µM (active)
COc1ccc(/C=C2/SC(=O)N(CCC(=O)Nc3ccc(C)cc3)C2=O)cc1OC | inactive

Compound | Potency
CC1CCN(S(=O)(=O)c2ccc3nc(N4CCN(c5ccccc5)CC4)ccc3c2)CC1 | 15.4 µM (active)
COCCNC(=O)NC(=O)COC(=O)C12CC3CC(CC(NC(C)=O)(C3)C1)C2 | inactive
CCN(CC)S(=O)(=O)c1ccc(N2CCOCC2)c(NC(=O)c2cc([N+](=O)[O-])ccc2Cl)c1 | inactive
O=C(O)c1cccc(CSc2nnc(Cc3ccccc3)o2)c1 | inactive
Cc1ccc(-n2nnc3c(=O)n(CC(=O)NCC4CCCO4)cnc32)cc1 (stereo not drawn) | 30.9 µM (active)
O=C(Nc1ccccc1C(=O)NC1CCCCC1)c1ccco1 | inactive
Cc1cccn2c(=O)c(/C=C3\SC(=S)NC3=O)c(NCCCN3CCOCC3)nc12 | 4.35 µM (active)
N#CCCSc1ncnc2c1oc1ccccc12 | 19.4 µM (active)
COc1ccc(CC(=O)N/N=C/c2cccnc2)cc1OC | inactive
COC(=O)Cn1cnc2c(C#N)c3n(c2c1=O)CCCC3 | 30.9 µM (active)
Cn1c(=O)c2c(ncn2CC(=O)NC2CCCCC2)n(C)c1=O | 48.9 µM (active)
O=C(Nc1ccccc1C(=O)Nc1ccc(F)cc1)c1ccco1 | inactive
CCOC(=O)CNC(=O)CSc1nc2c(C)cccc2cc1CC | 19.4 µM (active)
CC(NC(=O)c1ccccc1NC(=O)c1ccco1)C(=O)O (stereo not drawn) | inactive
CC(C)c1ccccc1NC(=O)c1ccccc1NC(=O)C1CCCCC1 | inactive
O=c1oc2cc(O)c(Cl)cc2c2ccccc12 | 6.9 µM (active)
